The structures appear in SMILES notation. Among all 330,000 compounds or so, about 100 (0.03%) were called active. Inconclusive results (about 1%) are left out. The entries come from a sample that favours actives as a whole. A number with no mark means an inactive call. The call rests on the fitted dose curve; in most records, active means well fitted inhibition curve with a large enough effect; inconclusive means small, poorly fitted or top-dose-only effect; inactive means flat fitted curve, though single readings scatter.
On the % scale 0 is the no-effect control and ±100 the full control effect; potency means the concentration at half of the fitted maximal effect.

This test relates to Chaperonin Mm-Cpn (Methanococcus maripaludis). Briefly: Inhibitors of TCP-1 ring complex (TRiC) of Methanococcus maripaludis (MmCpn): qHTS. Further: nearly all actives have a fitted effect of over 80% in size.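 On Potency: enzyme at 25 nM with ATP substrate at 10 µM during the reaction.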 The conditions noted are these: purified Mm-Cpn ATPase, ADP Transcreener TR-FRET; series mostly up to 76.9 µM; activity, negative = inhibition: at the top concentration. The text has this: The eukaryotic chaperonin TRiC (for TCP-1 ring complex) is an essential and conserved chaperone required for the folding and activation of 10-15% of the proteins encoded by the human genome. […] The TRiC complex consist of two stacked 7-9 membered rings, each containing a central cavity. Substrates are folded within the cavity in an ATP-dependent manner. TRiC is a complex of eight different, essential proteins. As each of the genes encoding the eight subunits is essential for cell viability and no protocol has been developed to over-express this enzyme to high levels. That is why several groups studying the TRiC chaperonin have turned to the archaeal homolog of TRiC, Methanococcus maripaludis (Mm-CPN), and have used this enzyme as a model system for the study of the type II chaperonin family. Small molecule inhibitors of the Mm-CPN enzyme would be extremely useful to study the mechanism of chaperonin activity. Importantly, TRiC and Mm-CPN both require ATP hydrolysis for function. Furthermore, the ATP binding sites are highly conserved among these type II chaperonins. This provides us with an easy, well tested and straightforward assay to identify inhibitors of chaperonin activity. The Mm-CPN assay was developed in 1536-well plate format using the HTRF Transcreener ADP assay kit (Cisbio, Bedford, MA). This assay applied the time resolved fluorescence resonance energy transfer (TR-FRET) principle. ATP in the presence of Mm-CPN is converted to ADP + Pi. An antibody labeled with Eu3+-Cryptate specific and bound to ADP labeled with […] (d2) competes with the unlabeled ADP generated by Mm-CPN. The resulting TR-FRET signal is inversely proportional to the concentration of ADP in the sample. In this assay a reduction in TR-FRET signal is observed with ATP turnover. NIH Chemical Genomics Center [NCGC] NIH Molecular Libraries Probe Centers Network [MLPCN] MLPCN Grant: DA030554-01A1 Assay Submitter (PI): Judith Frydman, Stanford University
Purified Mm-CPN was supplied by the laboratory of Dr. Judith Frydman. Protein samples were stored at -80C as single use aliquots. Protein was thawed in ambient temperature water bath and placed on ice once thawed. Buffer was prepared fresh day of screen. The buffer composition below was used to prepare the working solution of the Mm-CPN protein and ATP substrate. The buffer is comprised of 30 mM TRIS pH 7.4, 100mM KCl, 5mM MgCl2, and 1mM DTT. A final concentration of 25nM Mm-CPN and 10uM ATP per well were used in the screen. Instructions according to the manufacturer were followed for the ADP Transcreener kit. Used 1536 well Greiner white, medium binding (MB), solid bottom plates. Plates were read on the PerkinElmer EnVision plate reader using Excitation = 320 nm and Emission = […], 665 nm. Protocol- 1.Dispense 1.5ul per well of working [Mm-CPN] = 50nM (or 75 ng / well) 2.Spin plate at 1000 rpm for 30 seconds 3.23nl of compound transferred per well 4.Incubate at 37degC for 10 minutes 5.Dispense 1.5ul per well of working [ATP] = 20uM 6.Incubate at 37degC for 30 minutes 7.Dispense 3ul per well of Anti-ADP Cryptate / ADP-d2 mix (prepared as instructed by Cisbio) 8.Incubate at ambient for 30 minutes 9.Read using EnVision
In general terms: Quantitative high-throughput screening tests each substance at several concentrations.
As to `Cc1ccc(NC(=O)Cn2cccc2C2=NC(c3ccccc3)CO2)c(C)c1` (stereo not drawn), the “activity, negative = inhibition” value was -0.418%.
Turning to `O=S1(=O)CCC(NC(=S)SCc2ccccc2Br)C1` (stereo not drawn), the “activity, negative = inhibition” value is 0.837%.
Turning to `Cc1ccc(NC2=C(Cl)C(=O)OC2OC(=O)c2ccccc2C)cc1` (stereo not drawn), the “activity, negative = inhibition” value was -12.6%.
The same measure, in the same setting: in the case of `Cc1ccc(CNC(=O)c2ccccc2CCc2ccccc2)cc1` it was -0.428%.
Still for that read-out and setting: then `CCCN1CCn2c3c(c4cc(Br)ccc42)CCCC31` (stereo not drawn), with 2.19%; and `CCN(CC(=O)Nc1cc(Cl)ccc1C)C(=O)CSCc1ccccc1`, with 1.09%; and `COc1ccc(-n2c(C)nn(CC3CC3)c2=O)cc1`, with -3.12%.
Regarding `O=S(=O)(Nc1ccc(Oc2ncccn2)c(Cl)c1)c1ccc(F)cc1`, the “activity, negative = inhibition” value is -0.624%.
Same read-out and setting: in the case of `CC(C)(C)c1cc2cccnc2n1Cc1cccc(F)c1` it was 1.5%.
On the same count and under the same terms, then `Cc1ccc(-n2c(C)cc(/C=C(\C#N)C(=O)NCC3CCCO3)c2C)cc1` (stereo not drawn), with -2.2%; and `O=C(CN1CCN(C2CCS(=O)(=O)C2)CC1)N1N=C(c2ccc(Cl)cc2)CC1c1ccco1` (stereo not drawn), with -0.933%; and `O=C(CN1CCN(C(=O)c2ccco2)CC1)Nc1ccc(Cl)c(C(F)(F)F)c1`, with -2.16%.
Same read-out and setting: in the case of `O=C1OC2(CCCCC2)CC2=C1C1O[C@](c3ccsc3)(Cc3ccccc31)O2` it was -2.46% [at 15.4 µM]; in that of `O=C(CSc1nnc(CN2CCCC2)n1-c1ccc(F)cc1)c1ccc2c(c1)OCO2`, -11%.
With `COc1ccccc1Oc1ccc(N2CC(C(=O)OCC(=O)c3ccc(F)cc3)CC2=O)cc1` (stereo not drawn), the “activity, negative = inhibition” value is -1.04%.
Still for that read-out and setting: in the case of `CCn1cc(C(=O)NCc2ccc(OC)cc2OC)c(=O)c2ccc(C)nc21` it was 0.0766%.
The same measure, in the same setting: then `Cc1cccc(N2CCN(S(=O)(=O)c3ccc4[nH]c(=O)c(=O)[nH]c4c3)CC2C)c1` (stereo not drawn), with -2.27%.
Still for that read-out and setting: in the case of `O=C(CCNS(=O)(=O)c1ccccc1)NCCCc1ccccc1` it was -1.66%.
On to `CC(=O)N(C)c1ccc(NC(=O)C(F)(F)F)cc1`, for which the “activity, negative = inhibition” value was 0.394%.
For `C=CS(=O)c1sc(Cl)c(N2CCOCC2)c1[N+](=O)[O-]` (stereo not drawn), the “activity, negative = inhibition” value was -1.91%.
Still for that read-out and setting: in the case of `CC(C)N(C)C(=O)CCc1nnc(CCc2c[nH]c3ccccc23)o1` it was -2.91%; in that of `Cc1ccc(C)c(CSc2nc(-c3ccco3)nc3c2c(=O)n(C)c(=O)n3C)c1`, 2.6%; in that of `CC(=O)NC(NC(=S)Nc1c(C)n(C)n(-c2ccccc2)c1=O)C(Cl)(Cl)Cl` (stereo not drawn), 0.437%.
Still for that read-out and setting: in the case of `CC(C)(C)NC(=O)CN(C(=O)c1ccc(Cl)nc1)c1cccc2ccccc12` it was -0.978%; in that of `CCN(CC)CCN1C(=O)C(=O)/C(=C(/O)c2cnn(-c3ccccc3)c2C)C1c1cccs1` (stereo not drawn), -1.3%.
Same read-out and setting: in the case of `O=S(=O)(c1cc(Cl)ccc1Cl)N1CCN(Cc2ccco2)CC1` it was 0.0715%.
On to `CC(C)(CNC(=O)Cc1ccc(Cl)cc1Cl)N1CCOCC1`, for which the “activity, negative = inhibition” value was 0.0015%.
For the compound `CCOC(=O)Cc1csc(NC(=O)COc2ccc3c(C)cc(=O)oc3c2)n1`, the Potency was 44.7 µM (active).
`CSCCC(NC(=O)c1ccccc1)C(=O)N1CCN(Cc2ccc(Cl)cc2)CC1` (stereo not drawn): the “activity, negative = inhibition” value is 0.977%.
In the case of `COc1ccccc1NC(=O)c1cc(N2C(=O)C3C4CCC(C4)C3C2=O)ccc1Cl` (stereo not drawn), the “activity, negative = inhibition” value was 1.31%.
On the same count and under the same terms, in the case of `CCC1CCCCN1C(=O)CSc1nc(C)cc(C)n1` (stereo not drawn) it was -8.6%; in that of `NC(=O)N1CCCC1C(=O)Nc1ccc(Cl)c(Cl)c1` (stereo not drawn), -1%; in that of `Cn1c2ccc(F)cc2c2nnc(NN)nc21`, -3.17%.
On the same count and under the same terms, then `CC(=O)NS(=O)(=O)c1ccc(NC(=O)/C=C/c2ccccc2Cl)cc1`, with -0.316%; and `CCOC(=O)c1c(N)c(C#N)nn1-c1ccccc1C(=O)OC`, with -12.9%.
`Cc1cc(NC(=O)/C=C/C(=O)N(c2ccccc2C)C(C(=O)NC2CCCC2)c2ccc(F)cc2)no1` (stereo not drawn): the “activity, negative = inhibition” value was 0.316%.
`CN(CC(=O)NCCc1ccc(F)cc1)CC(=O)Nc1ccc(F)c(F)c1F`: the “activity, negative = inhibition” value is 1.1%.
On the same count and under the same terms, in the case of `CC(C)CNC(=O)C(=O)Nc1ccc(N(C)C)cc1` it was -10.1%.
On the same count and under the same terms, then `O=S(=O)(c1ccc(-c2ccccc2)cc1)N1CCCC1`, with -3.69%; and `Cc1ccc(S(=O)(=O)N2CCCC2C(=O)OCc2nc3sc(C)c(C)c3c(=O)[nH]2)cc1` (stereo not drawn), with 1.1%.
Still for that read-out and setting: in the case of `O=C(Nc1cccnc1)c1noc2c1CCCCC2` it was -0.428%; in that of `CC(=O)Nc1ccc(S(=O)(=O)N2CCN(S(=O)(=O)c3cccs3)CC2)cc1`, 0.0491%; in that of `CC(=O)c1nn(-c2cccc(C(F)(F)F)c2)c(=O)[nH]c1=O`, -0.223%.
For `O=C(c1c(F)cccc1F)N1CCN(c2ncc(Br)cn2)CC1`, the “activity, negative = inhibition” value was 0.0114%.
Same read-out and setting: in the case of `Cc1ccc(S(=O)(=O)N(Cc2cccc([N+](=O)[O-])c2)C(=O)N2CCN(C)CC2)cc1` it was 1.85%.
The same measure, in the same setting: then `CC(C)CCN1CCN(Cc2ccc(C(F)(F)F)cc2)CC1CCO` (stereo not drawn), with 0.684%; and `CSCC[C@H](NC(=O)CCCn1nnc2ccccc2c1=O)C(=O)O`, with -0.098%.
The same measure, in the same setting: then `O=c1[nH]c(CSc2ccccc2)nc2c1oc1ccccc12`, with 1.87%; and `CCOc1ccc(NC(=O)COC(=O)C2CCC(=O)N2)c([N+](=O)[O-])c1` (stereo not drawn), with -2.17%; and `Cn1c2cc(B(O)O)sc2c2cnn(Cc3ccccc3F)c(=O)c21`, with -0.659%.
Turning to `CC(=O)Nc1cccc(C(=O)OCC(=O)NCc2cc(C)c(O)c(C)c2)c1`, the “activity, negative = inhibition” value is 0.893%.
Still for that read-out and setting: then `O=S1(=O)C=C(SCCN2CCCC2)c2ccccc21`, with 0.155%.
The same measure, in the same setting: in the case of `Cc1nc(-c2ccc(F)cc2)c(CC(=O)Nc2cccc(S(=O)(=O)N3CCOCC3)c2)s1` it was -1.11%.

The values above are taken from PubChem BioAssay AID504842 (National Center for Advancing Translational Sciences (NCATS), 2011).
